This is an account of results in PubChem BioAssay (NCI).

Molecules are shown by their SMILES. The panel holds about 83,000 compounds, 20% with a hit somewhere; the sample as a whole holds those more often.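 48-hour exposure, single concentration, 96-well plates; percent growth endpoint where 0 means no net growth. Active: below 10.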 Values without a mark were called inactive. The source made the active and inactive calls.

Holding throughout (test): NCI-60 one-dose screen, 48 h (100 = growth as untreated, 0 = no growth, -100 = all killed)
What all share (conditions): 10 µM

The test system of assay [1] is NCI-H23 lung.
The subject of assay [2] is NCI-H226 lung.
For assay [3], the system named is NCI-H322M lung.
For assay [4], the system named is HOP-62 NSCLC.
For assay [5], the system named is NCI-H460 lung.
Assay [6] concerns NCI-H522 lung.
Assay [7] deals with A549/ATCC NSCLC.
Assay [8] relates to 786-0 renal.
Assay [9] relates to COLO 205 colon.
Assay [10] deals with DU-145 prostate.
For assay [11], the system named is K-562 leukemia.
For assay [12], the system named is MDA-MB-231 breast.
Assay [13] deals with RXF 393 renal.
Assay [14] concerns SF-268 CNS.
Assay [15] has as its system SF-295 CNS.
Assay [16] has as its system SF-539 CNS.
The test system of assay [17] is UACC-257 melanoma.
Assay [18] relates to HCT-15 colon.
The subject of assay [19] is M14 melanoma.
Assay [20] relates to MALME-3M melanoma.

As to `CCCCCC(=O)c1ccc(OCCCN2CCN(C(=O)OCC)CC2)cc1`, the growth is 81.2% in assay [1]; 73% in assay [2]; 119% in assay [3]; 108% in [4]; 99.1% in assay [5]; 101% in assay [6]. In addition, the growth was 94.8% in assay [7]; 97.5% in assay [8]; 96.3% in assay [9]; 107% in [10]; 66.4% in [11]; 99.5% in [12]. The growth in assay [13] was 102%; in [14], 108%; in assay [15], 81.8%; in [16] it was 104%; in assay [17], 95.6%; in assay [18], 85.1%.
As for `CCN(CC)CCOc1nc2ccc(OC)cc2c2c1-c1ccc(OC)cc1C2=O`, the growth in assay [1] is -30.5% (active); in assay [2], 16.5%; in [3], -13.2% (active); in assay [4] it was 6.96% (active); in assay [5], -75.4% (active); in [6], -89.2% (active). Further, the growth is -67.2% (active) in [7]; 26% in assay [8]; 15.3% in [9]; -70.3% (active) in [10]; -43.5% (active) in assay [11]; 20.5% in [12]. For the same molecule, the growth in assay [13] was 4.4% (active); in [14] it was 17.3%; in assay [15], -2.73% (active); in [16], 28.8%; in assay [17], -52.8% (active); in assay [19] it was -83.3% (active). The growth in [18] is -59.4% (active).
For `Nc1ccc2cc(S(=O)(=O)O)cc(O)c2c1N=Nc1ccc(F)cc1`, the growth is 94.6% in assay [1]; 107% in assay [2]; 104% in assay [3]; 109% in [4]; 115% in assay [5]; 100% in assay [6]. For the same molecule, the growth in [7] was 109%; in assay [8] it was 100%; in assay [9], 111%; in assay [10] it was 118%; in assay [11], 119%; in assay [12], 112%. Further, the growth in assay [13] is 119%; in assay [14], 114%; in assay [15], 110%; in [16], 95.9%; in [17], 106%; in assay [19], 100%. In addition, in assay [18], the growth was 105%.
On to `Clc1ccc(/C=C2\CCCC3=C2N=C2SC=NN2C3c2ccc(Cl)cc2)cc1` (stereo unspecified), for which the growth in [1] is 94.8%; in [2], 107%; in [3], 96.2%; in [4], 112%; in [5], 97.2%; in [6], 106%. The growth in assay [7] was 88.6%; in [8], 103%; in [9], 113%; in assay [10], 98.3%; in assay [11], 102%; in [12], 104%. Also, the growth in assay [13] was 105%; in assay [14] it was 99.2%; in assay [15] it was 105%; in assay [16], 106%; in assay [17] it was 97.1%; in assay [18], 87.3%.
For the molecule `CC(=O)/C(=C/c1ccccc1)C(=O)CC(C)C`, the growth in [1] was 100%; in assay [2], 106%; in [3], 116%; in assay [4], 115%; in assay [5], 99.8%; in assay [6], 95.2%. Also, the growth in [7] is 97%; in [8] it was 95.9%; in assay [9], 100%; in [10] it was 92.8%; in assay [11], 41.5%; in assay [12], 119%. The growth in [13] was 103%; in assay [14] it was 95.3%; in assay [15], 102%; in assay [16] it was 109%; in assay [17] it was 89.6%; in [19], 82.9%. The growth in [18] is 76.1%.
In the case of `O=C(CNC(=O)OCc1ccccc1)NCC(=O)Oc1ccc([N+](=O)[O-])cc1`, the growth in assay [1] was 102%; in assay [2], 99%; in [3], 107%; in assay [4], 107%; in assay [5], 101%; in assay [6], 89.6%. Besides, the growth is 23.6% in assay [7]; 103% in assay [8]; 99.2% in assay [9]; 111% in [10]; 117% in assay [11]; 106% in [12]. The growth in assay [13] is 117%; in [14], 108%; in [15] it was 103%; in [16], 104%; in assay [19], 89.5%; in assay [18], 105%.
With `Oc1[nH]c2ccc(Cl)cc2c1/C=c1/ccc2c(c1)N=C(c1cccs1)N=2`, the growth in assay [1] is 64.4%; in assay [2], 85%; in assay [3], 78.4%; in assay [4] it was 83.1%; in [5] it was 66.1%; in assay [6], 53.3%. The growth was 63.5% in [7]; 66.7% in assay [8]; 73% in assay [9]; 58.7% in [10]; 30.9% in [11]; 91.2% in assay [12]. Besides, the growth in [13] was 49.7%; in assay [15] it was 41.4%; in assay [16] it was 81.3%; in assay [17], 48.5%; in assay [18], 55.4%.
For `CO/N=C(/C(=O)NC1C(=O)N2C(C(=O)O)=C(COC(N)=O)CSC12)c1ccco1` (stereo unspecified), the growth is 107% in assay [1]; 109% in [2]; 100% in assay [3]; 112% in assay [4]; 118% in assay [5]; 99.4% in [6]. For the same molecule, the growth in assay [7] was 101%; in assay [8] it was 96%; in assay [9], 114%; in [10], 127%; in assay [20], 94.3%; in [12], 107%. For the same molecule, the growth in [14] is 124%; in [15], 105%; in assay [16] it was 100%; in assay [17], 104%; in [19], 102%; in assay [18], 104%.
